Screens deposited in PubChem BioAssay by National Center for Advancing Translational Sciences (NCATS).
An excerpt weighted towards active compounds, which were near 21% of everything screened.
CHX counter: counter-screen for Shiga toxin inhibitors: cycloheximide protein synthesis inhibition; cell reporter, cycloheximide protein synthesis inhibition counterscreen; max response, %; 300,000 compounds, 12% hits; AID 2314; in the data active = max response mostly above about 13%, no sharp cut-off; inactive = mostly below about 14%; also: read at 38.3 µM for the half of the compounds with a filed dose; 0% is about no effect
Shiga toxin inh: Shiga toxin inhibition; Vero cells, Shiga toxin protein synthesis inhibition reporter; inhibition, % at 38.7 µM; 290,000 compounds, 9.2% hits; in the data active = inhibition mostly above about 28%, no sharp cut-off; inactive = mostly below about 43%; also: 0% is about no effect
HCV inhibitor: inhibitors of hepatitis C virus infection. Huh7.5.1 HCVcc-Cre infection, luciferase reporter, 44 h. Potency, µM (doses to about 41.8 µM), inactives show top-dose activity change, negative = inhibition, most hits filed as inhibitors. 340,000 compounds, 3.4% hits; also: potency is read from the fitted curve at half-maximal effect; % is scaled to controls: 0 for no effect and ±100 for the full control effect
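Luciferase read-out (15 sec integration) after a 15 min room-temperature substrate step quantifies HCVcc-Cre infection. Cells, 1,000 per well, had compound added 4 h post-plating, then virus at ~0.5 moi, and were cultured 44 h.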
Pf growth 96h: P. falciparum growth inhibition at 96 hours; P. falciparum luciferase reporter growth, 96 h; Potency, µM (top dose mostly 28.7 µM), inactives show at the top dose activity change, negative = inhibition, usual class: inhibitors; 320,000 compounds, 6.9% hits; AID 504834; also: potency is read from the fitted curve at half-maximal effect; % is scaled to controls: 0 for no effect and ±100 for the full control effect
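96 h incubation, 37 C, 5% CO2, of luciferase-reporter P. falciparum-infected RBCs (2% hematocrit, 0.05% parasitemia final) with test compounds; endpoint luminescence.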
AMA1-RON2 inh: AMA1-RON2 (P. falciparum) interaction inhibition | 360,000 compounds, 0.2% hits | AlphaScreen AMA1-biotinylated RON2 peptide binding | Potency, µM (doses to about 58.2 µM), without a hit: at the highest dose activity change, negative = inhibition, usual class: inhibitors | AID 720542;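 also: potency is read from the fitted curve at half-maximal effect; 0% = vehicle wells and -100% = peptide control; nearly all actives have a fitted effect of over 45% in size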
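AMA1 (3D7) with his tag at 25 nM final met compounds first, then biotinylated RON2 peptide at 25 nM; detection used donor plus acceptor beads, 10 µg/mL apiece, read by AlphaScreen after 30 min at room temperature.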
Pf growth 48h: inhibits P. falciparum growth in the first generation, 48 h. P. falciparum luciferase growth in erythrocytes, 48 h. Potency, µM (series often up to 28.7 µM), for inactives: at the highest dose activity change, negative = inhibition, usual class: inhibitors. 310,000 compounds, 5.9% hits. AID 504832; also: potency is read from the fitted curve at half-maximal effect; % is scaled to controls: 0 for no effect and ±100 for the full control effect
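First compound was added to culture medium, then infected red cells at 0.1% parasitemia and 2% hematocrit (final). After incubation at 37 C under 5% CO2, luciferase detection reagent was dispensed and light output recorded.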
Numbers without * were called inactive; ? = inconclusive; . = no result shown; ! = not confirmed by another sample; [ ] = remark or other dose. Unless noted, calls follow the shape of the dose curve; as a rule, active = well fitted curve in the direction sought with a large enough effect; inconclusive = small, poorly fitted or top-dose-only effect, or another doubt; inactive = no such curve, though single readings can be large; an effect the other way counts as inactive or inconclusive.

SMILES	CHX counter	Shiga toxin inh	HCV inhibitor	Pf growth 96h	AMA1-RON2 inh	Pf growth 48h
O=c1[nH]nc(SCc2nc3ccccc3s2)n1C1CC1	52*	103*	-6%	102%	-4%	118%
Clc1ccc2c(c1)-c1nnc(Br)n1-c1ccccc1S2	-1	-4	-13%	?	6%	10µM*
COc1ccc(C(=O)NC(=S)N2CCOCC2)cc1Br	-3	-6	9%	?	78%	?
CCC(Oc1ccccc1)C(=O)N1CCC(C(N)=O)CC1 (stereo not drawn)	18*	42*	-1%	.	4%	44%
CCOCCCN1C(=O)CN(C2CCCCC2)C(=O)C1c1ccc(OC)c(OC)c1 (stereo not drawn)	0	-11	19%	0%	0%	-4%
CC(C)(C)OC(=O)N1CCN(C(=O)c2cccnc2Cl)CC1	-3	-7	10%	0%	10%	6%
CCC(=O)N(Cc1ccco1)c1nc(C(=O)Nc2ccc(Cl)cc2)c(C)s1	33*	54*	?	28%	12%	-4%
O=C(NC(=S)Nc1cc(S(=O)(=O)N2CCOCC2)ccc1O)c1ccco1	9	-14	4%	-49%[5.75 µM]	49%	-11%
COCCN(CC(=O)Nc1cccc(C)c1C)C(=O)c1cc(-c2cccs2)nn1-c1ccccc1	.	.	?	-15%	-5%	?
COCCn1c(SCC(=O)Nc2cc(C)on2)nnc1C(C)C	-3	-10	12%	-19%	-5%	11%
O=C(NCc1ccccn1)c1cccs1	2	12	5%	13%	32%	18%
Cc1ccc(S(=O)(=O)N(C)c2ccccc2C(=O)Nc2c(F)cccc2F)cc1	2	-11	-15%	?	0%	-25%
c1ccc2c(c1)CNc1ccccc1-2	.	.	-11%	.	-7%	.
COC(=O)CN1C(=S)N(Cc2ccccc2)C(=O)C1CC(=O)Nc1ccc(OC)cc1 (stereo not drawn)	6	20	-3%	20%	14%	4.1µM*
CCCn1c2ccc(F)cc2c2nnc(SCCN3CCCCC3)nc21	-1	-7	-19%	5%	-3%	?
CCOc1cc(C(=O)N/N=C/c2cn(-c3ccccc3)nc2-c2cc3ccccc3o2)cc(OCC)c1OCC	.	.	?	.	-2%	.
Cc1cc(C(=O)CSc2nnc(N)s2)c(C)n1CCc1ccc(Cl)cc1	13	25	?	?	9%	-21%
Cc1ccc(C2(c3noc(CN(C)CC4CCCCO4)n3)CCCC2)cc1 (stereo not drawn)	-1	-16	?	?	-3%	?
COc1ccc2c(c1)C(=O)[C@@H](OC(=O)NCc1ccc3c(c1)OCO3)[C@H](c1ccc(OC)c(Br)c1)O2	10	12	-6%[8.37 µM]	?	.	?
Cc1ccc(Nc2nc(-c3cccnc3)cs2)cc1Cl	44*	78	?	-11%	-3%	13%
COC(=O)c1nn(-c2ccc(OC)cc2)ccc1=O	-3	-8	-2%	0%	-9%	.
Cc1ccc(N(C)C(=O)CCS(=O)(=O)c2ccc3c(c2)oc(=O)n3C)cc1	-2	11	0%	15µM*	-7%	21%
COc1ccc(NC(=O)C2CCCN(S(=O)(=O)c3ccc(Cl)cc3)C2)cc1OC (stereo not drawn)	-7	-2	-14%	?	3%	?
O=C(COc1ccc(Br)cc1)Nc1cc(S(=O)(=O)N2CCCCC2)ccc1N1CCCCC1	-3	-3	?	1.9µM*	6%	-12%
COC(=O)C1=C(c2ccc(F)cc2OCc2ccccc2)C[C@@H]2CC[C@H]1N2C(=O)NCc1ccc(C)cc1	.	.	?	?	15%	9.3µM*
SMILES	CHX counter	Shiga toxin inh	HCV inhibitor	Pf growth 96h	AMA1-RON2 inh	Pf growth 48h
O=C(COC(=O)C1CC1)Nc1ccc(N=Nc2ccccc2)cc1	66*	79*	11%	355%	-12%	242%
O=C(c1ccc(Cl)nc1)N1CCN(S(=O)(=O)c2ccc(Cl)cc2)CC1	-3	-1	12%	17%	-1%	17%
COc1ccccc1C(=O)NCc1ccncc1	-3	-19	.	-20%	4%	10%
Cc1ccc(C(=O)Nc2sc3c(c2C(=O)O)CCCCC3)o1	37*	54*	11%	?	0%	-12%
O=C(CCl)Nc1cccc2ncccc12	-2	-13	13µM*	1%	32%	2.3µM*
Fc1cccc(Cl)c1CSc1nnc2ccccn12	42*	91*	22%	53%	0%	98%
Cc1ccc(-c2nnn(CC(=O)N(CCCO)C(C(=O)NC3CCCC3)c3ccc(F)cc3)n2)o1 (stereo not drawn)	-5	-4	-26%	-17%	-18%	-2%
NC(=O)CSc1nnnn1-c1ccc(OC(F)(F)F)cc1	-1	14	19%	0.19µM*	5%	6%
Cc1ccc(C(=O)Cn2c(=N)n(N)c3ccccc32)cc1	46*	81*	-7%	293%	-5%	57%
O=C(CSCc1cccc(F)c1)NCc1ccccc1	48*	173*	18%	2.1µM*	42%	302%
Cc1cc(C)c(NC(=O)CSc2nncn2-c2cccnc2)c(C)c1	1	-5	14%	12µM*	-1%	-1%
CC12CC3CC(C)(C1)CC(N)(C3)C2	-1	-9	20%	6.7µM*!	0%	?
CCc1nnc(NC(=O)CSc2nnc3nc(C)cc(C)n23)s1	-1	-4	16%	2.1µM*	45%	-10%
CCc1ccc(CNc2ccc3c(c2)ncn3C)cc1	25*	73*	-11%	?	-17%	148%
CC(C)Oc1ccc(S(=O)(=O)N2CCOCC2)cc1NC(=O)c1ccc(N2CCCC2=O)cc1	-1	-9	-24%	1.3µM*	-7%	4.1µM*
O=C1CCCC1C(=O)Nc1ccc2ccccc2c1 (stereo not drawn)	17*	45*	-20%	34%	3%	24%
Cn1c(SCC(=O)N2CCc3ccccc32)nc2cccnc21	1	-1	?	?	10%	-11%
CC(/C=C/c1ccccc1)=N\NC(=O)c1ccncc1	-2	-11	1%	9%	41%	-27%
C=C1CCc2c([nH]c3ccc(OCC(C)C)cc23)C1=O	2	-3	?	22%	5%	7%
O=C(Nc1nc2ccc(F)cc2s1)c1ccc([N+](=O)[O-])o1	.	.	.	.	2%	.
Cc1ccccc1NC(=O)/C=C/c1ccc([N+](=O)[O-])s1	13	1	10µM*	12µM*	0%	7.4µM*
NC(=O)C1CCN(Cc2ccc(OCc3ccccc3)cc2)CC1	25*	54*	-26%	92%	-1%	105%
